Laboratory results reported in the supplement of paper PMC4466140.

The binders below were run against AgAbp1 (assay: SPOT peptide array binding signal intensity (averaged, normalized) (arbitrary units (background-subtracted, floor 0; scale differs between SH3 domains)); higher = stronger binding of the SH3 domain to the peptide).
Outline: (§1)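 Spot intensities were captured after detection with anti-GST antibody, an HRP-linked anti-mouse secondary and luminol, and quantified with Genespotter. The probes were GST-fused SH3 domains from four yeast species, produced in E. coli BL21(DE3), purified on glutathione Sepharose and incubated at 10 μg/ml overnight at 4°C on cellulose-bound synthetic 15-mer peptides with cysteines replaced by serines. Binding signal is the normalized, background-subtracted spot intensity averaged over replicates, and its arbitrary units differ between domains.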

Row | Binder | SPOT peptide array binding signal intensity
1 | RVRKTHVPASKRPSG | 81.5

What follows are binders tested against AgBbc1 in the same assay as above.
Outline: as §1

Row | Binder | SPOT peptide array binding signal intensity
2 | RVRKTHVPASKRPSG | 105

Each binder was assayed against AgBem1-D1 in the same assay as above.
Outline: as §1

Row | Binder | SPOT peptide array binding signal intensity
3 | RVRKTHVPASKRPSG | 48.5

What follows are binders tested against AgBzz1-D1 in the same assay as above.
Outline: as §1

Row | Binder | SPOT peptide array binding signal intensity
4 | RVRKTHVPASKRPSG | 2

What follows are binders tested against AgBzz1-D2 in the same assay as above.
Outline: as §1

Row | Binder | SPOT peptide array binding signal intensity
5 | RVRKTHVPASKRPSG | ≤ 0

What follows are binders tested against AgCyk3 in the same assay as above.
Outline: as §1

Row | Binder | SPOT peptide array binding signal intensity
6 | RVRKTHVPASKRPSG | 1

Each binder was assayed against AgFus1 in the same assay as above.
Outline: as §1

Row | Binder | SPOT peptide array binding signal intensity
7 | RVRKTHVPASKRPSG | 118

These binders were tested against AgHof1 in the same assay as above.
Outline: as §1

Row | Binder | SPOT peptide array binding signal intensity
8 | RVRKTHVPASKRPSG | 7

These binders were tested against AgHse1 in the same assay as above.
Outline: as §1

Row | Binder | SPOT peptide array binding signal intensity
9 | RVRKTHVPASKRPSG | 210

What follows are binders tested against AgLsb1 in the same assay as above.
Outline: as §1

Row | Binder | SPOT peptide array binding signal intensity
10 | RVRKTHVPASKRPSG | 0.75

Each binder was assayed against AgLsb4 in the same assay as above.
Outline: as §1

Row | Binder | SPOT peptide array binding signal intensity
11 | RVRKTHVPASKRPSG | 18

Each binder was assayed against AgMyo5 in the same assay as above.
Outline: as §1

Row | Binder | SPOT peptide array binding signal intensity
12 | RVRKTHVPASKRPSG | ≤ 0

What follows are binders tested against AgNbp2 in the same assay as above.
Outline: as §1

Row | Binder | SPOT peptide array binding signal intensity
13 | RVRKTHVPASKRPSG | 91

The binders below were run against AgRvs167 in the same assay as above.
Outline: as §1

Row | Binder | SPOT peptide array binding signal intensity
14 | RVRKTHVPASKRPSG | 1

Each binder was assayed against AgSho1 in the same assay as above.
Outline: as §1

Row | Binder | SPOT peptide array binding signal intensity
15 | RVRKTHVPASKRPSG | 5

What follows are binders tested against AgSla1-D1-D2 in the same assay as above.
Outline: as §1

Row | Binder | SPOT peptide array binding signal intensity
16 | RVRKTHVPASKRPSG | 18

What follows are binders tested against AgSla1-D3 in the same assay as above.
Outline: as §1

Row | Binder | SPOT peptide array binding signal intensity
17 | RVRKTHVPASKRPSG | 1.5

The binders below were run against CaAbp1-D1 in the same assay as above.
Outline: as §1

Row | Binder | SPOT peptide array binding signal intensity
18 | RVRKTHVPASKRPSG | 919

What follows are binders tested against CaAbp1-D2 in the same assay as above.
Outline: as §1

Row | Binder | SPOT peptide array binding signal intensity
19 | RVRKTHVPASKRPSG | 520

The binders below were run against CaBbc1 in the same assay as above.
Outline: as §1

Row | Binder | SPOT peptide array binding signal intensity
20 | RVRKTHVPASKRPSG | 188

Each binder was assayed against CaBem1-D1 in the same assay as above.
Outline: as §1

Row | Binder | SPOT peptide array binding signal intensity
21 | RVRKTHVPASKRPSG | 18

What follows are binders tested against CaBzz1-D1 in the same assay as above.
Outline: as §1

Row | Binder | SPOT peptide array binding signal intensity
22 | RVRKTHVPASKRPSG | 30

Each binder was assayed against CaBzz1-D2 in the same assay as above.
Outline: as §1

Row | Binder | SPOT peptide array binding signal intensity
23 | RVRKTHVPASKRPSG | 48.8

What follows are binders tested against CaCyk3 in the same assay as above.
Outline: as §1

Row | Binder | SPOT peptide array binding signal intensity
24 | RVRKTHVPASKRPSG | 7.5

These binders were tested against CaFus1 in the same assay as above.
Outline: as §1

Row | Binder | SPOT peptide array binding signal intensity
25 | RVRKTHVPASKRPSG | 200

Each binder was assayed against CaHof1 in the same assay as above.
Outline: as §1

Row | Binder | SPOT peptide array binding signal intensity
26 | RVRKTHVPASKRPSG | 0.5

What follows are binders tested against CaHse1 in the same assay as above.
Outline: as §1

Row | Binder | SPOT peptide array binding signal intensity
27 | RVRKTHVPASKRPSG | 9.75

The binders below were run against CaLsb1 in the same assay as above.
Outline: as §1

Row | Binder | SPOT peptide array binding signal intensity
28 | RVRKTHVPASKRPSG | 0.5

The binders below were run against CaLsb4 in the same assay as above.
Outline: as §1

Row | Binder | SPOT peptide array binding signal intensity
29 | RVRKTHVPASKRPSG | 33

These binders were tested against CaMyo5 in the same assay as above.
Outline: as §1

Row | Binder | SPOT peptide array binding signal intensity
30 | RVRKTHVPASKRPSG | ≤ 0
